# Measured values: PubChem BioAssay AID1159580 (chemical genetic matrix, 2015)
# In all, about 5,500 compounds went through this assay and about 2,000 (36%) were called active. Another 18% or so got no clear call; they are omitted. The list shows a part of the results. Values without a mark were called inactive. Cut-off read from the data, not from the text of the source: active = normalized growth mostly below about 0.91 (no sharp cut-off); inconclusive = no clear call, values can overlap the other calls; inactive = mostly above about 0.92.
# Assay: chemical genetic growth profiling, strain panel (AID 1159580);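 note: tested at 20 µM; growth read once vehicle control cultures reached saturation at 30 °C; 1 = growth at the plate median or of vehicle wells; lower values mean less growth of the strain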
# Details: growth OD
structure (smiles),measurement,setting,value
COc1ccc2c(=O)cc(-c3ccccc3OC)oc2c1,normalized growth,"S. cerevisiae deletion strains, locus YAL013W, strain DEP1, active compounds read low",0.743 (active)
same,normalized growth,"S. cerevisiae deletion strains, locus YBR021W, strain FUR4, active compounds read low",0.797 (active)
same,normalized growth,"S. cerevisiae deletion strains, locus YBR229C, strain ROT2, active compounds read low",0.97
same,normalized growth,"S. cerevisiae deletion strains, locus YCL029C, strain bik1, active compounds read low",0.946
same,normalized growth,"S. cerevisiae deletion strains, locus YDL035C, strain GPR1, active compounds read low",0.865
same,normalized growth,"S. cerevisiae deletion strains, locus YDL074C, strain BRE1, active compounds read low",0.81
same,normalized growth,"S. cerevisiae deletion strains, locus YDL101C, strain DUN1, active compounds read low",0.933
same,normalized growth,"S. cerevisiae deletion strains, locus YDL185W, strain tfp1, active compounds read low",0.948
same,normalized growth,"S. cerevisiae deletion strains, locus YDL192W, strain arf1, active compounds read low",0.763 (active)
same,normalized growth,"S. cerevisiae deletion strains, locus YDR101C, strain arx1, active compounds read low",0.883 (active)
same,normalized growth,"S. cerevisiae deletion strains, locus YDR162C, strain NBP2, active compounds read low",0.843
same,normalized growth,"S. cerevisiae deletion strains, locus YDR318W, strain mcm21, active compounds read low",0.866 (active)
same,normalized growth,"S. cerevisiae deletion strains, locus YDR388W, active compounds read low",0.934
same,normalized growth,"S. cerevisiae deletion strains, locus YDR502C, strain sam2, active compounds read low",0.85 (active)
same,normalized growth,"S. cerevisiae deletion strains, locus YER110C, active compounds read low",0.939
same,normalized growth,"S. cerevisiae deletion strains, locus YER155C, strain BEM2, active compounds read low",0.869 (active)
same,normalized growth,"S. cerevisiae deletion strains, locus YGL078C, strain dbp3, active compounds read low",0.934
same,normalized growth,"S. cerevisiae deletion strains, locus YGL086W, strain mad1, active compounds read low",0.833 (active)
same,normalized growth,"S. cerevisiae deletion strains, locus YGL248W, strain PDE1, active compounds read low",0.825 (active)
same,normalized growth,"S. cerevisiae deletion strains, locus YGR078C, strain PAC10, active compounds read low",0.509 (active)
same,normalized growth,"S. cerevisiae deletion strains, locus YGR135W, strain pre9, active compounds read low",0.812 (active)
same,normalized growth,"S. cerevisiae deletion strains, locus YGR252W, strain gcn5, active compounds read low",0.716 (active)
same,normalized growth,"S. cerevisiae deletion strains, locus YHR030C, strain SLT2, active compounds read low",0.539 (active)
same,normalized growth,"S. cerevisiae deletion strains, locus YHR079C, strain IRE1 (second series), active compounds read low",0.941
same,normalized growth,"S. cerevisiae deletion strains, locus YHR094C, strain hxt1, active compounds read low",0.961
same,normalized growth,"S. cerevisiae deletion strains, locus YHR129C, strain ARP1, active compounds read low",0.849 (active)
same,normalized growth,"S. cerevisiae deletion strains, locus YHR200W, strain rpn10, active compounds read low",0.895 (active)
same,normalized growth,"S. cerevisiae deletion strains, locus YIL066C, strain RNR3, active compounds read low",0.819 (active)
same,normalized growth,"S. cerevisiae deletion strains, locus YIL073C, strain SPO22, active compounds read low",0.806
same,normalized growth,"S. cerevisiae deletion strains, locus YIL125W, strain kgd1, active compounds read low",0.938
same,normalized growth,"S. cerevisiae deletion strains, locus YIR030C, strain dcg1, active compounds read low",0.905 (active)
same,normalized growth,"S. cerevisiae deletion strains, locus YJL095W, strain BCK1, active compounds read low",0.437 (active)
same,normalized growth,"S. cerevisiae deletion strains, locus YJL134W, strain LCB3, active compounds read low",0.985
same,normalized growth,"S. cerevisiae deletion strains, locus YJL168C, strain set2, active compounds read low",0.941
same,normalized growth,"S. cerevisiae deletion strains, locus YJL187C, strain SWE1 (second series), active compounds read low",0.918
same,normalized growth,"S. cerevisiae deletion strains, locus YJR043C, strain POL32, active compounds read low",0.778 (active)
same,normalized growth,"S. cerevisiae deletion strains, locus YKL009W, strain mrt4, active compounds read low",0.947
same,normalized growth,"S. cerevisiae deletion strains, locus YKL068W, active compounds read low",0.963
same,normalized growth,"S. cerevisiae deletion strains, locus YKL085W, strain MDH1 (second series), active compounds read low",0.97
same,normalized growth,"S. cerevisiae deletion strains, locus YKL085W, strain MDH1, active compounds read low",0.97
same,normalized growth,"S. cerevisiae deletion strains, locus YKR001C, strain vps1, active compounds read low",0.709 (active)
same,normalized growth,"S. cerevisiae deletion strains, locus YLR039C, strain RIC1, active compounds read low",0.642 (active)
same,normalized growth,"S. cerevisiae deletion strains, locus YLR058C, strain SHM2, active compounds read low",0.949
same,normalized growth,"S. cerevisiae deletion strains, locus YLR102C, strain apc9, active compounds read low",0.95
same,normalized growth,"S. cerevisiae deletion strains, locus YLR262C, strain YPT6, active compounds read low",0.65
same,normalized growth,"S. cerevisiae deletion strains, locus YLR268W, strain sec22, active compounds read low",0.767 (active)
same,normalized growth,"S. cerevisiae deletion strains, locus YLR330W, strain CHS5, active compounds read low",0.629 (active)
same,normalized growth,"S. cerevisiae deletion strains, locus YLR342W, strain FKS1 (second series), active compounds read low",0.716 (active)
same,normalized growth,"S. cerevisiae deletion strains, locus YLR371W, strain rom2, active compounds read low",0.728 (active)
same,normalized growth,"S. cerevisiae deletion strains, locus YLR418C, strain cdc73, active compounds read low",0.468 (active)
same,normalized growth,"S. cerevisiae deletion strains, locus YML016C, strain PPZ1, active compounds read low",0.974
same,normalized growth,"S. cerevisiae deletion strains, locus YML032C, strain rad52, active compounds read low",0.879 (active)
same,normalized growth,"S. cerevisiae deletion strains, locus YML124C, strain tub3, active compounds read low",0.94
same,normalized growth,"S. cerevisiae deletion strains, locus YMR078C, strain ctf18, active compounds read low",0.916
same,normalized growth,"S. cerevisiae deletion strains, locus YMR223W, strain ubp8, active compounds read low",0.831 (active)
same,normalized growth,"S. cerevisiae deletion strains, locus YMR307W, strain GAS1, active compounds read low",0.49 (active)
same,normalized growth,"S. cerevisiae deletion strains, locus YNL067W, strain RPL9B, active compounds read low",0.923
same,normalized growth,"S. cerevisiae deletion strains, locus YNL128W, strain TEP1, active compounds read low",0.708 (active)
same,normalized growth,"S. cerevisiae deletion strains, locus YNL233W, strain BNI4, active compounds read low",0.632 (active)
same,normalized growth,"S. cerevisiae deletion strains, locus YNL250W, strain rad50, active compounds read low",0.984
same,normalized growth,"S. cerevisiae deletion strains, locus YNL271C, strain bni1, active compounds read low",0.939
same,normalized growth,"S. cerevisiae deletion strains, locus YNL298W, strain CLA4, active compounds read low",0.912
same,normalized growth,"S. cerevisiae deletion strains, locus YNL307C, strain MCK1, active compounds read low",0.526 (active)
same,normalized growth,"S. cerevisiae deletion strains, locus YNL322C, strain KRE1, active compounds read low",0.969
same,normalized growth,"S. cerevisiae deletion strains, locus YNR052C, strain pop2, active compounds read low",0.914 (active)
same,normalized growth,"S. cerevisiae deletion strains, locus YOL006C, strain TOP1, active compounds read low",0.484 (active)
same,normalized growth,"S. cerevisiae deletion strains, locus YOL012C, strain htz1",0.811
same,normalized growth,"S. cerevisiae deletion strains, locus YOL147C, strain pex11, active compounds read low",0.874 (active)
same,normalized growth,"S. cerevisiae deletion strains, locus YOR061W, strain CKA2, active compounds read low",0.976
same,normalized growth,"S. cerevisiae deletion strains, locus YOR069W, strain VPS5, active compounds read low",0.957
same,normalized growth,"S. cerevisiae deletion strains, locus YOR136W, strain idh2, active compounds read low",0.931
same,normalized growth,"S. cerevisiae deletion strains, locus YOR144C, strain elg1, active compounds read low",0.916 (active)
same,normalized growth,"S. cerevisiae deletion strains, locus YOR184W, strain ser1, active compounds read low",0.671 (active)
same,normalized growth,"S. cerevisiae deletion strains, locus YOR316C, strain cot1, active compounds read low",0.958
same,normalized growth,"S. cerevisiae deletion strains, locus YPL241C, strain CIN2, active compounds read low",0.918 (active)
same,normalized growth,"S. cerevisiae deletion strains, locus YPR119W, strain clb2, active compounds read low",0.941
same,normalized growth,"S. cerevisiae deletion strains, locus YPR141C, strain kar3, active compounds read low",0.96
same,normalized growth,"S. cerevisiae deletion strains, locus YPR163C, strain tif3, active compounds read low",0.748 (active)
same,normalized growth,"S. cerevisiae deletion strains, locus YPR167C, strain met16, active compounds read low",0.902 (active)
same,normalized growth,"S. cerevisiae deletion strains, strain wtn01, active compounds read low",0.802 (active)
same,normalized growth,"S. cerevisiae strains, strain wild type, active compounds read low",0.589 (active)
